The panel holds about 83,000 compounds, 20% with a hit somewhere; the sample as a whole holds those more often.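 48-hour exposure, single concentration, 96-well plates; percent growth endpoint where 0 means no net growth. Active: below 10.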 Activity calls are given as the source filed them.
Key:
Assay in all cases: NCI-60 one-dose screen, 48 h (100 = growth as untreated, 0 = no growth, -100 = all killed)
Settings in all cases: 10 µM unless noted
SK-MEL-2 melanoma = test system: SK-MEL-2 melanoma
EKVX NSCLC = test system: EKVX NSCLC
SN12C renal = test system: SN12C renal
UO-31 renal = test system: UO-31 renal
TK-10 renal = test system: TK-10 renal
ACHN renal = test system: ACHN renal
CAKI-1 renal = test system: CAKI-1 renal
A498 renal = test system: A498 renal
CCRF-CEM leukemia = test system: CCRF-CEM leukemia
MOLT-4 leukemia = test system: MOLT-4 leukemia
OVCAR-8 ovarian = test system: OVCAR-8 ovarian
OVCAR-5 ovarian = test system: OVCAR-5 ovarian
OVCAR-4 ovarian = test system: OVCAR-4 ovarian
SK-OV-3 ovarian = test system: SK-OV-3 ovarian
IGROV1 ovarian = test system: IGROV1 ovarian
OVCAR-3 ovarian = test system: OVCAR-3 ovarian
HS 578T breast = test system: HS 578T breast
NCI/ADR-RES ovarian = test system: NCI/ADR-RES ovarian
RPMI-8226 leukemia = test system: RPMI-8226 leukemia
SR leukemia = test system: SR leukemia

Measured: growth

O=c1c2cc(F)ccc2sc2c(NCCCN3CCCC3)nc3ccccc3c12
active: MOLT-4 leukemia -14.5%
inactive: SK-MEL-2 melanoma 85.4% | EKVX NSCLC 53.5% | SN12C renal 42.3% | UO-31 renal 15.1% | TK-10 renal 57.9% | ACHN renal 41.8% | CAKI-1 renal 30.4% | A498 renal 46.6% | CCRF-CEM leukemia 29% | OVCAR-8 ovarian 55.6% | OVCAR-5 ovarian 70.3% | OVCAR-4 ovarian 48.7% | SK-OV-3 ovarian 88.9% | IGROV1 ovarian 15.1% | OVCAR-3 ovarian 29.3% | HS 578T breast 43.8% | NCI/ADR-RES ovarian 67.5%

c1ccc(-c2nc([P+](c3ccccc3)(c3ccccc3)c3ccccc3)c(N3CCOCC3)o2)cc1
inactive: EKVX NSCLC 14.9% | UO-31 renal 74% | TK-10 renal 29.9% | ACHN renal 13.2% | CAKI-1 renal 50.9% | A498 renal 11.7% | CCRF-CEM leukemia 13.4% | OVCAR-5 ovarian 11.1% | OVCAR-4 ovarian 11.4% | IGROV1 ovarian 16.7% | OVCAR-3 ovarian 11% | HS 578T breast 24.9% | NCI/ADR-RES ovarian 92.8%
active: SK-MEL-2 melanoma -25.3% | SN12C renal 1.32% | MOLT-4 leukemia 7.65% | RPMI-8226 leukemia -28.5% | OVCAR-8 ovarian 1.55%

CC1(C)CC(=O)C2=C(C1)N(c1ccc(OC(F)(F)F)cc1)C(N)=C(C#N)C2c1ccc(Cl)cc1 (centres undefined)
inactive: SK-MEL-2 melanoma 90.7% | EKVX NSCLC 84.6% | SN12C renal 80% | UO-31 renal 89.9% | TK-10 renal 89.7% | ACHN renal 71.4% | CAKI-1 renal 60.8% | A498 renal 94.4% | CCRF-CEM leukemia 96.5% | MOLT-4 leukemia 95.4% | OVCAR-8 ovarian 56.2% | OVCAR-5 ovarian 91% | OVCAR-4 ovarian 85% | SK-OV-3 ovarian 62.7% | IGROV1 ovarian 90.3% | OVCAR-3 ovarian 94.5% | HS 578T breast 65.5% | NCI/ADR-RES ovarian 87.6%

COc1cc(C(=O)/C=C/c2c(-c3ccc(F)cc3)nc3sc(C)cn23)cc(OC)c1OC
active: A498 renal -1.47% | MOLT-4 leukemia -38.8% | NCI/ADR-RES ovarian 2.75%
inactive: SK-MEL-2 melanoma 144% | EKVX NSCLC 17.4% | SN12C renal 56.3% | UO-31 renal 58% | TK-10 renal 52.2% | ACHN renal 46.5% | CAKI-1 renal 32.8% | CCRF-CEM leukemia 14.8% | OVCAR-8 ovarian 22.5% | OVCAR-5 ovarian 143% | OVCAR-4 ovarian 24.4% | SK-OV-3 ovarian 64.4% | IGROV1 ovarian 84.9% | OVCAR-3 ovarian 16.5% | HS 578T breast 25.4%

O=S(=O)(NCCCNc1cc(-c2c(-c3cccc(O)c3)nc3sccn23)ccn1)c1cccc(Cl)c1
active: RPMI-8226 leukemia 5.17%
inactive: SK-MEL-2 melanoma 63.7% | EKVX NSCLC 58.6% | SN12C renal 27% | UO-31 renal 31.5% | TK-10 renal 94.4% | ACHN renal 41.6% | CAKI-1 renal 43% | A498 renal 80.4% | CCRF-CEM leukemia 22.8% | MOLT-4 leukemia 15.2% | OVCAR-5 ovarian 107% | OVCAR-4 ovarian 35.2% | SK-OV-3 ovarian 49.1% | IGROV1 ovarian 40.5% | OVCAR-3 ovarian 32.7% | HS 578T breast 32.5% | NCI/ADR-RES ovarian 76.7%

COc1ccc(OC)c2c1[nH]c(=O)c1c3ncccc3cn21
active: CAKI-1 renal -29.2%
inactive: SK-MEL-2 melanoma 65.6% | EKVX NSCLC 34.4% | SN12C renal 13.3% | UO-31 renal 26.5% | TK-10 renal 38.6% | ACHN renal 17.7% | A498 renal 31.5% | CCRF-CEM leukemia 36.5% | MOLT-4 leukemia 17.7% | RPMI-8226 leukemia 30.1% | OVCAR-8 ovarian 16.8% | SK-OV-3 ovarian 38.9% | IGROV1 ovarian 28% | OVCAR-3 ovarian 46.8% | HS 578T breast 69.2% | NCI/ADR-RES ovarian 13.8%

CCN(CC)c1ccc(C(=O)c2ccc(N(CC)CC)cc2)cc1
active: SK-OV-3 ovarian -1.44% | OVCAR-3 ovarian -20.3% | NCI/ADR-RES ovarian -27.8%
inactive: SK-MEL-2 melanoma 18.7% | EKVX NSCLC 55% | SN12C renal 40.8% | UO-31 renal 60.4% | TK-10 renal 35.1% | ACHN renal 53.1% | CAKI-1 renal 43.4% | A498 renal 41.1% | CCRF-CEM leukemia 19.8% | MOLT-4 leukemia 24.3% | RPMI-8226 leukemia 20.8% | OVCAR-5 ovarian 40.8% | OVCAR-4 ovarian 61.4% | IGROV1 ovarian 37.3% | HS 578T breast 36.2%

OC(c1cccc(-n2ccc(C(F)(F)F)n2)c1)c1cnccc1NC1CCCCCC1 (centres undefined)
inactive: SK-MEL-2 melanoma 27.1% | EKVX NSCLC 72.6% | SN12C renal 47.8% | UO-31 renal 41.5% | TK-10 renal 86.7% | CAKI-1 renal 66.5% | A498 renal 60.4% | OVCAR-5 ovarian 15.2% | OVCAR-4 ovarian 40.8% | IGROV1 ovarian 38.5% | OVCAR-3 ovarian 52.4% | HS 578T breast 49.8% | NCI/ADR-RES ovarian 30%
active: ACHN renal -32.2% | CCRF-CEM leukemia 8.54% | MOLT-4 leukemia -14.2% | RPMI-8226 leukemia -33.4% | OVCAR-8 ovarian 6.25%

CNc1ccc(NC)c2c1C(=O)c1ccccc1C2=O
inactive: SK-MEL-2 melanoma 97.7% | EKVX NSCLC 94.6% | SN12C renal 80.3% | UO-31 renal 77.7% | TK-10 renal 84.9% | ACHN renal 77.7% | CAKI-1 renal 76.4% | A498 renal 94.4% | CCRF-CEM leukemia 84.3% | MOLT-4 leukemia 92.1% | RPMI-8226 leukemia 90.2% | OVCAR-5 ovarian 101% | OVCAR-4 ovarian 68.4% | SK-OV-3 ovarian 67.4% | IGROV1 ovarian 69% | OVCAR-3 ovarian 95.4% | HS 578T breast 98.5% | NCI/ADR-RES ovarian 88%

O=C(CSc1nnc(-c2ccc(NC(=O)c3cccnc3)cc2)o1)N[C@@H](Cc1ccc(O)cc1)C(=O)O
inactive: SK-MEL-2 melanoma 99.8% | EKVX NSCLC 110% | SN12C renal 94.4% | UO-31 renal 85.1% | TK-10 renal 106% | ACHN renal 98.6% | CAKI-1 renal 92.4% | A498 renal 117% | CCRF-CEM leukemia 96.6% | MOLT-4 leukemia 99.8% | OVCAR-8 ovarian 99.8% | OVCAR-5 ovarian 106% | OVCAR-4 ovarian 120% | SK-OV-3 ovarian 101% | IGROV1 ovarian 102% | OVCAR-3 ovarian 120% | HS 578T breast 96.9% | NCI/ADR-RES ovarian 104%

CCN1CCN(c2nc(C)cc(NCc3cc(Nc4ccnc5cc(Cl)ccc45)ccc3F)n2)CC1
active: SK-MEL-2 melanoma -49.7% | CCRF-CEM leukemia -19.4% | SR leukemia -18.8% | RPMI-8226 leukemia -31.1% | HS 578T breast 9.27%
inactive: EKVX NSCLC 49.4% | SN12C renal 44% | UO-31 renal 17.1% | TK-10 renal 28.9% | ACHN renal 16.9% | CAKI-1 renal 68.8% | A498 renal 15.6% | OVCAR-8 ovarian 17.4% | OVCAR-5 ovarian 17.8% | OVCAR-4 ovarian 26.1% | SK-OV-3 ovarian 31.5% | IGROV1 ovarian 15.8% | OVCAR-3 ovarian 10.5% | NCI/ADR-RES ovarian 24.6%

C(=N\Nc1ncc(-c2cc3cc4c(cc3o2)OCO4)s1)/c1ccco1
active: UO-31 renal -43.4% | CAKI-1 renal 9.09% | MOLT-4 leukemia 9.91% | OVCAR-3 ovarian 8.65%
inactive: SK-MEL-2 melanoma 90.8% | EKVX NSCLC 59.3% | SN12C renal 38.9% | TK-10 renal 50.7% | ACHN renal 11.1% | A498 renal 71.1% | CCRF-CEM leukemia 17.5% | RPMI-8226 leukemia 30.9% | OVCAR-8 ovarian 23.7% | OVCAR-5 ovarian 58% | OVCAR-4 ovarian 32.5% | IGROV1 ovarian 30.2% | HS 578T breast 70.6% | NCI/ADR-RES ovarian 34.7%

CCN(CC)S(=O)(=O)c1cccc(-c2ccc3c(NC(=O)C4CC4)n[nH]c3c2)c1
inactive: EKVX NSCLC 27.5% [6.25 µM] | SN12C renal 38.8% [6.25 µM] | UO-31 renal 36% [6.25 µM] | TK-10 renal 35.4% [6.25 µM] | ACHN renal 27.2% [6.25 µM] | CAKI-1 renal 37.7% [6.25 µM] | CCRF-CEM leukemia 17.6% [6.25 µM] | MOLT-4 leukemia 10.4% [6.25 µM] | RPMI-8226 leukemia 11% [6.25 µM] | OVCAR-5 ovarian 51.6% [6.25 µM] | OVCAR-4 ovarian 18.7% [6.25 µM] | SK-OV-3 ovarian 28.6% [6.25 µM] | IGROV1 ovarian 34.7% [6.25 µM] | OVCAR-3 ovarian 17.3% [6.25 µM] | HS 578T breast 23.8% [6.25 µM] | NCI/ADR-RES ovarian 79.7% [6.25 µM]
active: SK-MEL-2 melanoma -16.9% [6.25 µM] | A498 renal 9.92% [6.25 µM]

Cc1ccc2nc3ccccc3c(NCc3ccccc3)c2c1
inactive: SK-MEL-2 melanoma 100% | EKVX NSCLC 49.6% | SN12C renal 25.5% | UO-31 renal 18.3% | TK-10 renal 75.3% | ACHN renal 23.2% | CAKI-1 renal 35.5% | A498 renal 11.4% | CCRF-CEM leukemia 34.9% | OVCAR-8 ovarian 33.5% | OVCAR-5 ovarian 40.4% | OVCAR-4 ovarian 32.8% | SK-OV-3 ovarian 64.3% | IGROV1 ovarian 15.8% | OVCAR-3 ovarian 66% | HS 578T breast 69.8% | NCI/ADR-RES ovarian 29.8%
active: SR leukemia 4.1% | RPMI-8226 leukemia 6.82%

COc1nc(N(C)O)nc(N(C)O)n1
active: OVCAR-3 ovarian 9.27%
inactive: SK-MEL-2 melanoma 70.9% | EKVX NSCLC 31.2% | SN12C renal 42.5% | UO-31 renal 36.9% | TK-10 renal 32.5% | ACHN renal 11.2% | CAKI-1 renal 36.3% | A498 renal 76.7% | CCRF-CEM leukemia 14.4% | MOLT-4 leukemia 35.7% | OVCAR-8 ovarian 27.1% | OVCAR-5 ovarian 53.6% | OVCAR-4 ovarian 33.3% | SK-OV-3 ovarian 32% | IGROV1 ovarian 54.7% | HS 578T breast 87.9% | NCI/ADR-RES ovarian 14.9%

Cn1cc2c(c1)-c1nc(Nc3ccccc3)ncc1CC2
active: A498 renal 6.32%
inactive: SK-MEL-2 melanoma 73.6% | EKVX NSCLC 54.6% | SN12C renal 64.8% | UO-31 renal 46.2% | TK-10 renal 61.9% | ACHN renal 47.8% | CAKI-1 renal 48.8% | CCRF-CEM leukemia 61.2% | MOLT-4 leukemia 44.6% | OVCAR-8 ovarian 79.6% | OVCAR-5 ovarian 60% | OVCAR-4 ovarian 69.3% | SK-OV-3 ovarian 77.6% | IGROV1 ovarian 58.6% | OVCAR-3 ovarian 69.5% | HS 578T breast 78.4% | NCI/ADR-RES ovarian 71.6%

Source: PubChem BioAssay (NCI)
